# Target: RUNX1 (UniProt Q01196)
# Test: RUNX1 binding intensity (PBM fluorescence), RUNX1 alone (arbitrary fluorescence units); higher = stronger binding
# Conditions: RUNX1 concentration 2 nM; ETS1 concentration 0 nM
# Procedure: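 Cooperative gcPBM on 36-bp genomic probes with neighbouring ETS1 and RUNX1 sites. Recombinant human RUNX1 (2 nM) was incubated alone or with ETS1 (25 nM) and detected with anti-RUNX1 antibody plus Alexa488 secondary. Values are medians over 4 replicate spots; the RUNX1+ETS1 data were normalised to the RUNX1-only data. The probes sit in constant array flanks that are not printed.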
# 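Also: Full-length recombinant human RUNX1 bound to double-stranded 36-bp genomic probes on a high-density microarray, scored as Alexa488 fluorescence per spot via anti-RUNX1 antibody, median of four replicate spots.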
# RUNX1, sequence (Q01196 whole entry): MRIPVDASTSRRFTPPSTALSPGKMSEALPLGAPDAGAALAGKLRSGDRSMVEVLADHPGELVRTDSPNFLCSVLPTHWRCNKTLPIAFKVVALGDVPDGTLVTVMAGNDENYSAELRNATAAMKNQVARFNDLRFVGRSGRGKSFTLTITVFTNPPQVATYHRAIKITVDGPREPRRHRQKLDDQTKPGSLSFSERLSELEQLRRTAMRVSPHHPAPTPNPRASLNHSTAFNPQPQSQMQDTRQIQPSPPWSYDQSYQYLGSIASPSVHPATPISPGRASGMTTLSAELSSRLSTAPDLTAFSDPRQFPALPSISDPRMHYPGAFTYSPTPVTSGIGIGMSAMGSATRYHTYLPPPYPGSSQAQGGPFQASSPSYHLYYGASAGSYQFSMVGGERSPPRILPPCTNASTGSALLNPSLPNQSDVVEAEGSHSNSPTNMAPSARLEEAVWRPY
row,Sequence,RUNX1 binding intensity
1,TTACACAACAGGAAACTATGTTTAGCGGTTAATCCA,885
2,GACATGCTCCGGAAGCTTGAGGTTTTAACGTTAAGG,734
3,TCTGTGACTACGCGGATGTTGTGGGCGGCTACATGC,749
4,CCTGTTGATAAAACAGGATGTGGTAAAGAAGCTGGC,830
5,TCTAAATCACTTCCTGTTACAGAAACCACAGGCCTG,1220
6,GCAGGACTTCCTGTGTTGTGCTAACCTCAAATTACA,859
7,CGAGGGAGCCGGAAAGATGGTGGTTACCAGATCTGC,766
8,GACACAAGAACAGCAGGATGTGGTCAGAGGCGTCGT,722
9,TTTCTGACACTCTCAGGATGTGGGTTTTCACACTGT,828
10,ATGAGCTATTTCCTGCCTTGTGGTCAGAGCCAGACT,1050
11,CGCCGAACTTCCGGCAGTAAATTCCGTGGTTTCCCT,911
12,AACCAAACAGCCACAGGAAGTGGTTTCTGTGATTCA,840
13,CGTCTAATTGCAGGAAGTGGTTTGAAATGTTAATCT,1980
14,GGCCTCGGCCACATCCGGGTTCCACCGCAGATTCGG,819
15,TCGCACCGGAACCCCTTGGCGGATTATGTGGGTTCC,782
16,GCTGATAGAACAGGATGTGGTAAAGAAGCAGGCCAA,824
17,CAAGAGGAACCGGAACTTTGGAAACCACATTCTTAT,911
18,CAGGGTGGAAACAGGAAGAGAAACCACACTTAACCT,845
19,GAGGCCGAAAGGAAGTTTGAGGTTAAGCACAAGATG,792
20,TCCCACATCCTGTGCTCGTGCAGTGGTTAGGCTCAA,793
21,CCCAGCCCTGCTGCCGGATGTGGTGAGGCCCAGGTG,768
